Activation data for 89 molecules are collected here from PubChem BioAssay AID504660 (National Center for Advancing Translational Sciences (NCATS), 2011).

Out of some 360,000 compounds screened, about 3,700 (1%) were called active. This is one part of a sample in which actives are shown more often than they occur. Values without a mark were called inactive. Cut-off read from the data, not from the text of the source: active = activation above about 30%; inactive = the rest.

Chain of D(1A) dopamine receptor (Homo sapiens) (P21728 whole entry, looked up): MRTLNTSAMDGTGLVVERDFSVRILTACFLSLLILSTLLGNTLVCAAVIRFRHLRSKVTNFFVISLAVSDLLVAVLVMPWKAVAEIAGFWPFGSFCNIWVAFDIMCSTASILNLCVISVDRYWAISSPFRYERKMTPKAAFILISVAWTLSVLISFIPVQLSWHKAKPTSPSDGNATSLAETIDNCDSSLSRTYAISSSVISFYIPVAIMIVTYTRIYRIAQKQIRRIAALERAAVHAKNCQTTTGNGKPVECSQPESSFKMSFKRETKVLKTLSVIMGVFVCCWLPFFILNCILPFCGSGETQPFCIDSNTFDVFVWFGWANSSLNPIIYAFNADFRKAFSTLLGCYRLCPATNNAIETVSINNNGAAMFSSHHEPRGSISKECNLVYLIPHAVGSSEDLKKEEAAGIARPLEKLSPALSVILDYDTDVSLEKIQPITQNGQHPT

In the experiment the target is D(1A) dopamine receptor (Homo sapiens) (UniProt P21728). Nature of the experiment: Allosteric Agonists of the Human D1 Dopamine Receptor: qHTS. Note: 0% is about no effect. Particulars: HEK293 T-REx D1 cells, calcium flux, agonist mode; at 2 µM; stronger effect = higher value. The gist of the method:
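Inducible HEK293 T-REx D1 cells, force-coupled to calcium signalling, were plated at 4000 cells/well with tetracycline and held overnight at 30 C. After no-wash calcium dye loading, compound-evoked calcium rise over 180 s flagged agonists.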
For orientation: Quantitative high-throughput screening tests each substance at several concentrations.
Take `N=C(N)SCc1cccc2ccccc12`: the activation was 47.6% (active).
Consider `CNCC[C@H](Oc1ccc(C(F)(F)F)cc1)c1ccccc1`, for which the activation is 111% (active).
The value for `CC(=O)c1c(Nc2ccccc2)sc(C(=O)c2ccccc2)c1C` was 5.07%.
The value for `CCc1cc2c(-c3ccccc3)cc(=O)oc2c2c1OCN(Cc1ccc(C)cc1)C2` was 10.6%; that for `CCCN(CCC)c1nc2c(C)cccn2c(=O)c1/C=C1/SC(=S)N(Cc2ccco2)C1=O` was 48.8% (active); that for `CCOc1ccc(Br)cc1CSC(=N)N` was 21.9%.
In the case of `O=C(Nc1ccc2c(c1)OCO2)c1cc(-c2cccc(Cl)c2)on1`, the activation was -1.41%.
For `O=C(NCCc1c[nH]c2ccccc12)c1cc2ccccc2oc1=O`, the activation was 4.67%.
Then `Cc1cc(OCC(=O)Nc2ncn[nH]2)c(C)c(C)c1Br`, with 1.36%.
On to `Cc1ccccc1OCCC(=O)OCC(=O)NC(C)c1ccccc1` (centres undefined), for which the activation was 1.35%.
For `COc1ccc(NC(=O)C2CCCN(S(=O)(=O)c3c(C)[nH]c(=O)[nH]c3=O)C2)c(OC)c1` (centres undefined), the activation was 3.17%.
Then `COc1cc(=O)[nH]c(=O)n1C(=O)Cc1ccccc1`, with 3.4%; and `CC(C)OCCCn1c(SCC(=O)c2ccccc2)nc2c(sc3ccccc32)c1=O`, with -1.31%; and `COc1ccc(-n2ccnc(NCCc3ccc(Cl)cc3)c2=O)cc1OC`, with 1.51%.
Then `CCCN1CN=C(NS(=O)(=O)c2ccc(NC(C)=O)cc2)NC1`, with -0.217%; and `CC(=O)c1cc(NC(=O)c2ccccc2)c(=O)oc1/C=C/N(C)C`, with 30.3% (active).
The value for `COc1ccc(C(=O)CSc2c(C(C)C)cnc3c2c(=O)n(C)c(=O)n3C)cc1` was 2.45%.
Turning to `Cc1cc(C)c2nc3nc(C)cc(C)c3c(N)c2c1`, the activation was 31% (active).
The value for `Cc1ccc(NC(=O)C(C)c2cccc(C(=O)c3ccccc3)c2)cc1` (centres undefined) was 18.8%; that for `COCCNC(=O)c1ccc(Cn2c(SCC(=O)NCC3CCCO3)nc3ccc(Br)cc3c2=O)cc1` (centres undefined) was 2.13%.
The value for `COCCNC(=O)c1ccc2c(c1)N(Cc1cccc(Cl)c1)C(=O)c1ccccc1S2(=O)=O` was 4.3%; that for `CCc1c(C)sc(NC(=O)c2ccc(Br)o2)c1C(=O)OC` was 32.9% (active); that for `Cc1nnc(NC(=O)CSc2nc3c([nH]c4ccccc43)c(=O)n2-c2cccc(Cl)c2)s1` was -0.131%.
As to `COc1ccc(C(=O)C2CCCN(C(=O)c3cnsn3)C2)c(C)c1` (centres undefined), the activation was 2.63%.
The value for `Cc1cc(C(F)(F)F)c(C#N)c(SCC(=O)NC2CC2)n1` was 2.38%.
The value for `Cc1cccc(NC(=O)Cn2nc(-c3ccc(Cl)cc3)c3ccccc3c2=O)c1` was 35.9% (active).
Then `COc1cc(CNC2CCCCC2)c(Br)cc1OC1CCCC1`, with 10.2%.
With `S=C(Nc1ccc(Br)cc1Cl)NC1CCN(Cc2ccccc2)CC1`, the activation was 30.9% (active).
Then `O=S(=O)(Nc1ccccc1N1CCOCC1)c1ccc(Cl)s1`, with 0.142%.
Then `CCOC(=O)c1cc(NC(=O)c2ccc(Cl)cc2)c(=O)oc1-c1ccccc1`, with 3.05%; and `O=S(=O)(NCCc1nnc2ccc(SCc3ccc(Cl)cc3Cl)nn12)c1ccccc1`, with 1.47%.
On to `N#CN1CCC(NC(=O)c2ccc(F)cc2)CC1`, for which the activation was 3.29%.
In the case of `Cc1ccc2c(=O)c(C(=O)c3cccc(Cl)c3)cn(CC(=O)NCc3ccccc3)c2n1`, the activation is 0.234%.
`CCOc1ccc(-n2c(SCC(=O)NCc3ccccc3)nc3n[nH]c(C)c3c2=N)cc1`: the activation was 1.25%.
As for `CCCCCOC(=O)c1ccc(N2C(=O)C3C4C=CC(C4)C3C2=O)cc1` (centres undefined), the activation is 19.5%.
Then `COc1cccc(CNCCSc2nnnn2C)c1OCc1ccccc1Cl`, with 4.2%; and `CC(C)CC(NS(=O)(=O)c1ccc2c(c1)oc(=O)n2C)C(=O)NCc1ccccc1Cl` (centres undefined), with 3.12%; and `NC(=O)C1=C[C@H](c2csc3ccccc23)C[C@H](OCc2ccc(CO)cc2)O1`, with 203% (active).
The value for `CCOc1cccc(CC(=O)N2CCc3c([nH]c4ccccc34)C2c2ccc(F)cc2)c1OCC` (centres undefined) was 2.49%; that for `O=C(O)CCS(=O)(=O)c1ccc(-c2ccccc2)cc1` was -0.731%; that for `Cc1cc(C)cc(NS(=O)(=O)c2ccc(-c3cc(C)no3)s2)c1` was 1.79%.
As to `Cc1nn(C)c(C)c1Sc1ccccc1N`, the activation was 37.1% (active).
The value for `CC(C)c1ccc(NC(=O)Cn2c3ncccc3c(=O)n2-c2ccccc2)cc1` was 2.49%.
Then `O=C(Nc1nnc(S(=O)(=O)N2CCCc3ccccc32)s1)c1cccc(F)c1`, with 0.00305%; and `Cc1ccccc1CNC(=O)CCCn1nc(C)c2sc3ccccc3c2c1=O`, with 5.39%.
As for `COc1ccc(CCNc2nc(-c3ccc(Cl)cc3)cc(C(F)(F)F)n2)cc1OC`, the activation was 7.69%.
In the case of `CCCCCOc1ccc(CSC2=NCCN2)cc1[N+](=O)[O-]`, the activation is 42.9% (active).
Then `COc1ccccc1NC(=O)C(=O)c1cc(C)n(-c2ccccc2F)c1C`, with 1.84%; and `O=C(Nc1ccccc1)N1CCC(C(=O)N2CCN(Cc3ccccc3)CC2)CC1`, with 0.0463%.
The value for `CCc1ccc(Nc2nn3c(=O)c4cc5c(cc4nc3s2)OCO5)cc1` was 0.763%.
The value for `COc1ccccc1-c1noc(-c2ccc(NCc3ccccc3)c([N+](=O)[O-])c2)n1` was -1.19%; that for `CN(C(=O)CN(CCO)CC(=O)N(C)C(C)(C)Cc1ccccc1)C(C)(C)Cc1ccccc1` was 40.5% (active).
Regarding `Cc1ccc(CN2CCC(n3nccc3NC(=O)CCCc3ccccc3)CC2)o1`, the activation was 1.76%.
Regarding `COCCN(Cc1ccccc1)C(=O)Cc1ccc(S(=O)(=O)N2CCOCC2)s1`, the activation was 134% (active).
Take `CC(C)(C)c1ccc(S(=O)(=O)N2CCN(C(=O)c3cc(-c4ccc(Br)cc4)n[nH]3)CC2)cc1`: the activation was 2.7%.
Consider `CCOC(=O)NN1C(=O)c2ccccc2NC1c1ccccc1O` (centres undefined), for which the activation was 0.398%.
The value for `CCOc1ccc(Nc2oc(/C=C/c3ccc(F)cc3)nc2C#N)cc1` was -0.316%.
The value for `COc1cccc(CNc2nccn(-c3ccc(OC)c(OC)c3)c2=O)c1` was 1.78%; that for `CCCOc1ccc(-c2c(C(=O)N/N=C/c3ccco3)nnn2-c2nonc2N)cc1` was 13.8%; that for `c1ccc(-n2nnnc2NC2CCCCCC2)cc1` was 112% (active).
The value for `COc1cccc(CNCc2c(C(=O)O)n(Cc3ccc(C)cc3)c3cc(C)ccc23)c1OC` was 0.928%; that for `CCOC(=O)c1ccc(NC(=O)CCS(=O)(=O)c2ccc(C)cc2)cc1` was 1.55%; that for `Cc1cccc(NC(=O)c2cc3c(C)nn(-c4ccccc4)c3s2)c1` was 2.46%.
Turning to `Cc1ccc(Cl)cc1NC(=O)CSc1nc2ccccc2nc1Cc1ccccc1`, the activation is 3.58%.
Then `CCc1cccc(NC(=O)c2cnc(N3CCOCC3)c3ccccc23)c1`, with -0.292%.
The value for `COc1ccccc1N1CCN(Cc2ccc(OC)c3ccccc23)CC1` was 0.832%; that for `CCOC(=O)C1CCN(C(=O)CSc2c3c(nc4ccc(Cl)cc24)CCCC3)CC1` was 3.05%.
For `COc1ccc(CCNC(=O)CCCCn2c(=O)c3ccccc3n(Cc3ccccc3C)c2=O)cc1OC`, the activation was 13.8%.
Then `O=C(Cc1nc2ccccc2[nH]c1=O)c1ccc(Cl)cc1`, with 69.4% (active); and `CCOc1ccc(N(CC)C(=O)C2CCN(S(=O)(=O)c3cccc4nonc34)CC2)cc1`, with 0.273%; and `O=C(Cn1nc(Cc2cccnc2)c2ccccc2c1=O)NCC1COc2ccccc2O1` (centres undefined), with 0.536%.
Consider `Cc1ccc2[nH]cc(CCNC(=O)C3CCCCC3)c2c1`, for which the activation is 5.96%.
In the case of `COc1cccc(C(=O)NCC(=O)OCc2cc(=O)n3ccsc3n2)c1`, the activation is -0.454%.
For the molecule `CCCC(C)C(=O)Nc1ccc(NC(C)=O)cc1` (centres undefined), the activation was 2.66%.
The value for `O=C(NCc1nnc(C(=O)Nc2ccc(C(F)(F)F)cc2Cl)o1)c1ccccc1` was -0.686%.
Then `Cc1ccc2nc(N3C(=O)C(O)=C(C(=O)c4ccco4)C3c3cccc(O)c3)sc2c1` (centres undefined), with 7.96%; and `COc1cc(CNCCSc2nnnn2C)ccc1OCc1c(F)cccc1Cl`, with 5.58%; and `Cc1cccc(N2CCN(S(=O)(=O)c3ccc4[nH]c5c(c4c3)CCCCC5)CC2)c1C`, with 2.57%.
Then `Cc1c(Cl)cccc1-c1ccc(CNCCCSc2nnnn2C)o1`, with 68.7% (active); and `COc1ccc(NC(=O)CN2CCCN(Cc3ccccc3)S2(=O)=O)cc1`, with -2.31%; and `COc1ccc(/C=C(\C#N)C(=O)ONC2=NCCCCC2)cc1`, with 4.53%.
Regarding `COc1ccc(C(=O)NCCCN2CCOCC2)cc1Br`, the activation is 5.3%.
With `CCOC(=O)CN1C(C(=O)c2ccccc2)=C(OC(=O)C(C)(C)C)c2ccccc2S1(=O)=O`, the activation is 2.02%.
Then `Cc1cccc(C(=O)Nc2ccc(-c3nc4ccccc4s3)c(C)c2)c1`, with 6.34%; and `COc1ccc(C(=O)CN2C(=O)NC(C)(c3ccc(C)cc3)C2=O)cc1OC` (centres undefined), with 26.6%.
The value for `Cc1ccc(Cl)cc1N1CCN(C(=O)c2cn(C)c3ccc(S(=O)(=O)N(C)C4CCCCC4)cc3c2=O)CC1` was 3.27%; that for `CSCCC(NC(=O)COc1ccccc1)C(=O)OCC(=O)c1cc2ccccc2o1` (centres undefined) was 5.5%.
The value for `CC(=O)c1ccc(NC(=O)c2nc(-c3ccc(C)cc3)n3c2CCCCC3)cc1` was 2.3%; that for `O=S(=O)(NC1CCCCC1)c1ccc(F)c2ccccc12` was 102% (active).
